Experimental data: PubChem BioAssay (NCI)
About 83,000 compounds went through this panel and 20% of them were active in at least one assay; those are over-represented in the sample as a whole.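 Single-dose data. Exposure time 48 hours. Values below 10 considered active.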 A number with no mark means an inactive call. The source made the active and inactive calls.

Experiments:
Test in all cases: NCI-60 one-dose screen, 48 h (100 = growth as untreated, 0 = no growth, -100 = all killed)
NCI-H23 lung = conditions: 10 µM unless noted
786-0 renal = conditions: 10 µM unless noted
DU-145 prostate = conditions: 10 µM unless noted
MDA-MB-231 breast = conditions: 10 µM unless noted
SF-268 CNS = conditions: 10 µM unless noted
SF-539 CNS = conditions: 10 µM unless noted
M14 melanoma = conditions: 10 µM unless noted
HCT-15 colon = conditions: 10 µM
UACC-62 melanoma = conditions: 10 µM unless noted
LOX IMVI melanoma = conditions: 10 µM unless noted
SK-MEL-28 melanoma = conditions: 10 µM unless noted
ACHN renal = conditions: 10 µM unless noted
OVCAR-5 ovarian = conditions: 10 µM unless noted
OVCAR-3 ovarian = conditions: 10 µM unless noted
NCI/ADR-RES ovarian = conditions: 10 µM unless noted
T-47D breast = conditions: 10 µM unless noted
MDA-MB-435 melanoma = conditions: 10 µM unless noted
SW-620 colon = conditions: 10 µM unless noted
MCF7 breast = conditions: 10 µM unless noted
KM12 colon = conditions: 10 µM unless noted

Row | Compound | growth (NCI-H23 lung) [%] | growth (786-0 renal) [%] | growth (DU-145 prostate) | growth (MDA-MB-231 breast) [%] | growth (SF-268 CNS) [%] | growth (SF-539 CNS) | growth (M14 melanoma) | growth (HCT-15 colon) | growth (UACC-62 melanoma) [%] | growth (LOX IMVI melanoma) | growth (SK-MEL-28 melanoma) | growth (ACHN renal) [%] | growth (OVCAR-5 ovarian) [%] | growth (OVCAR-3 ovarian) | growth (NCI/ADR-RES ovarian) | growth (T-47D breast) | growth (MDA-MB-435 melanoma) | growth (SW-620 colon) | growth (MCF7 breast) | growth (KM12 colon)
1 | COc1cc(N(CCCl)CCCl)ccc1C=Nc1ccccc1C(=O)O | 101 | 110 | 104% | 96.8 | 103 | 102% | 98.2% | 97.7% | 96.4 | 101% | 94.3% | 97 | 108 | 97.8% | 102% | 97.6% | 102% | 91.6% | 93.7% | 71.1%
2 | C[As](=O)(O)c1ccc(C(=O)O)cc1 | 110 | 109 | 109% | 102 | 110 | 102% | 104% | 99.2% | 101 | 115% | 106% | 114 | 115 | 121% | 108% | 110% | 98.4% | 105% | 100% | 111%
3 | NS(=O)(=O)c1nc[nH]c1[N+](=O)[O-] | 99.8 | 102 | 111% | 102 | 103 | 100% | 102% | 101% | 102 | 101% | 105% | 96.9 | 96.7 | 115% | 102% | 99.8% | 115% | 107% | 94.9% | 103%
4 | Cc1cccc(N(C)c2cccc3c2C(=O)[Se]C3)c1C | 31.2 | 78 | 34.6% | 53.6 | 52.4 | 56.4% | 26.7% | 31.6% | 64.6 | 38.2% | 75.6% | 54 | 25.5 | 66.3% | 13.6% | 73.4% | 78% | 67.1% | 49.6% | 14.6%
5 | O=c1[nH]c2cc(Cl)ccc2n1C1CCN(CCCC(c2ccc(F)cc2)c2ccc(F)cc2)CC1 | 59.7 | 11.5 | -0.502% (active) | 29.2 | 24.8 | 15.5% | -52.2% (active) | -30.3% (active) | 39.7 | -91.9% (active) | -90.8% (active) | 48.5 | 76.3 | -99.6% (active) | 51.9% | 41.5% | 18.2% | -80.7% (active) | -32.4% (active) | -94.6% (active)
6 | CC12CCC(=O)C=C1C(O)CC1C2CCC2(C)C(O)CCC12 (centres undefined) | 100 | 115 | 102% | 114 | 98 | 98.7% | 105% | 106% | 99.5 | 97.2% | 115% | 117 | 108 | 103% | 108% | 112% | 112% | 109% | 97.1% | 98.8%
7 | CNC(=O)Oc1ccccc1 | 107 | 104 | 113% | 110 | 107 | 107% | 99.3% | 102% | 102 | 106% | 86.2% | 105 | 101 | 108% | 102% | 133% |  | 101% | 87% | 100%
8 | NC(=O)NC(=O)CI | 95.5 | 88 | 101% | 94.9 | 101 | 109% | 88.7% | 85.7% | 86.7 | -67.3% (active) | 89.5% | 84.7 | 114 | 102% | 99.4% | 8.8% (active) | 98.2% | 27.6% | 94.3% | 107%
9 | Cc1cc([N+](=O)[O-])c(Cl)cc1NS(=O)(=O)c1ccccc1 | 76.5 | 60.1 | 104% | 108 | 90.3 | 60.6% | 62.9% | 73.1% | 37.1 | 81.2% | 76% | 83.1 | 83.5 | 71.7% | 78.7% | 59.5% | 58.4% | 93.9% | 73.9% | 80.8%
10 | COc1ccc(-c2ccc(OC)c(OC)c2OC)cc1 | 46.1 | 21.3 | 13.8% | 43.8 | 51.5 | 3.98% (active) | 3.01% (active) | 27.1% | 34.4 | 16.5% | 49.6% | 55.8 | 58 | -25% (active) | -20% (active) | 27% | -24% (active) | 11.6% | 19.3% | 29.2%
11 | Cc1cc(N(CCCl)CCCl)ccc1C=Nc1ccc2ccccc2c1 | 60.8 | 75.5 | 71.5% | 92 | 72.3 | 69% | 88% | 79.7% | 28.4 | 82.8% | 102% | 57 | 24.4 | 85.7% | 71.2% | 5.25% (active) | 90.6% | 84.9% | 40% | 87.6%
12 | C[CH2][Pb]([CH2]C)([CH2]C)[O]C(=O)c1ccc(N)cc1 | 51.2 | 80.2 | 68% | 88.7 | 72.9 | 87.4% | 60% | 66.1% | 73.4 | 68.5% | 58.8% | 70.7 | 85.1 | 57.5% | 59.7% | 47.6% | -72.9% (active) | 28.7% | 56.1% | 59.4%
13 | CCOc1ccc(C(O)CN(C)Cc2ccccc2)cc1Cl (centres undefined) | 91.3 | 100 | 103% | 93.6 | 95.5 | 108% | 96% | 106% | 96.4 | 98.6% | 98.5% | 109 | 102 | 99.7% | 99.4% | 97.1% | 103% | 98.5% | 98.6% | 100%
14 | CC12CCC3C(CC=C4CC(O)CCC43C)C1C/C(=C\N1CCOCC1)C2=O (centres undefined) | 111 | 104 | 110% | 106 | 109 | 108% | 112% | 99.9% | 104 | 105% | 106% | 99.6 | 98.1 | 116% | 106% | 96% | 107% | 105% | 92.2% | 108%
15 | COC(=O)C1CC2c3ccccc3C1c1ccccc12 (centres undefined) | 111 | 104 | 119% | 122 | 107 | 101% | 107% | 91.2% | 103 | 94.7% | 109% | 97.9 | 104 | 115% | 105% | 102% | 107% | 106% | 96.5% | 113%
16 | O=C(O)C1[O][Sb][O]C1C(=O)O (centres undefined) | 110 | 102 | 91.4% | 128 | 93 | 98.2% | 94.5% | 88.5% | 110 | -57.9% (active) | 94% | 106 | 120 | 95.4% | 103% | 89.3% | 105% | 117% | 92% | 99.5%
17 | CCC1CN1P(=O)(OCCOC)N1CC1CC (centres undefined) | 114 | 103 | 110% | 107 | 109 | 97.1% | 109% | 99.4% | 103 | 105% | 107% | 103 | 103 | 119% | 115% | 104% | 98.9% | 106% | 99.4% | 114%
